The results in this text go back to PubChem BioAssay (NCATS).

Values joined by “and” are separate entries in the source; they are usually repeats but may differ in a detail not shown here. Equal entries are not always repeated. Inconclusive results are not listed. Active and inactive are the calls of the source. Calls follow the shape of the full dose curve.

One experiment can be described thus: qHTS Assay for Lipid Storage Modulators (AID 1519). As to activity change, negative = inhibition: % is scaled to controls: 0 for no effect and ±100 for the full control effect. As to conditions: Drosophila S3 cells, BODIPY lipid droplet/cell ratio, laser cytometry; at 57.5 µM (top of the series); cells loaded with oleic acid. Summed up: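 Cells seeded at 5,000 per well were treated with compounds over a concentration series and loaded with oleic acid (400 uM, as added). Lipid droplet fluorescence (488 nm excitation, 500-530 nm channel) was read by laser-scanning cytometry and normalized to 20 uM Triacsin C.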
On the technique in general: In qHTS, concentration-response curves come from the screen itself.
Take `CC(C)(O)[C@@H]1C2OC(=O)[C@@H]1[C@]1(O)C[C@H]3O[C@]34C(=O)O[C@H]2[C@]14C`: the activity change, negative = inhibition is 5.46% (inactive).

Take `CC(C)OC(=O)Nc1cccc(Cl)c1`: the activity change, negative = inhibition is 8.95% (inactive).

On to `CNC(=O)Oc1cccc2c1OC(C)(C)O2`, for which the activity change, negative = inhibition was 5.39% (inactive).

Regarding `CC[C@@H]1CN2CC[C@@H]1C[C@H]2[C@H](O)c1ccnc2ccc(OC)cc12`, the activity change, negative = inhibition was -1.21% (inactive).

As for `CC(=O)CC1CCCCN1` (stereo not given), the activity change, negative = inhibition is 4.86% (inactive).

`CC(C)c1cc2c(c(O)c1O)[C@]1(C(=O)O)CCCC(C)(C)C1CC2` (stereo not given in full): the activity change, negative = inhibition is 4.21% (inactive).

On to `COc1cc(C2c3cc4c(cc3C(O)C3COC(=O)C23)OCO4)cc(OC)c1O` (stereo not given), for which the activity change, negative = inhibition is 7.14% (inactive).

For `C/C=C(\C)C(=O)OC1CC(OC(C)=O)[C@@]2(C(=O)OC)COC3C2[C@@]12CO[C@](O)(C(=O)OC)C2[C@](C)(C12OC1(C)C1CC2OC2OC=C[C@]21O)C3O` (stereo not given in full), the activity change, negative = inhibition is -3.34% (inactive).

On to `COC(=O)COc1cc(Cl)c(Cl)cc1Cl`, for which the activity change, negative = inhibition is 2.27% (inactive).

Turning to `O=c1cccc2n1CC1CC2CN2CCCCC12` (stereo not given), the activity change, negative = inhibition was 0.982% (inactive).

Take `O=C1CCCC2[C@@H]3CCCN4CCC[C@@H](CN12)C34` (stereo not given in full): the activity change, negative = inhibition was 4.15% (inactive).

Take `CCCCSP(=O)(SCCCC)SCCCC`: the activity change, negative = inhibition was 12.5% (inactive).

Regarding `C[C@]12CCC3C(CC[C@H]4C[C@@H](O)CC[C@]34C)[C@@H]1CCC2=O` (stereo not given in full), the activity change, negative = inhibition was 0.0615% (inactive).

With `CCS(=O)CCSP(=O)(OC)OC` (stereo not given), the activity change, negative = inhibition is -0.0729% (inactive).

Turning to `OCC1CCCN2CCCCC12` (stereo not given), the activity change, negative = inhibition is 1.09% (inactive).

As to `COP(N)(=O)SC` (stereo not given), the activity change, negative = inhibition is 4.67% (inactive).

Consider `C[C@@]12CCC(=O)C[C@@H]1CC[C@@H]1[C@@H]2CC[C@]2(C)C(=O)CC[C@@H]12`, for which the activity change, negative = inhibition was 6.14% (inactive).

For the compound `O=C(CC[N+](=O)[O-])OCC1OC(O)C(OC(=O)CC[N+](=O)[O-])[C@@H](OC(=O)CC[N+](=O)[O-])C1OC(=O)CC[N+](=O)[O-]` (stereo not given in full), the activity change, negative = inhibition was 3.27% (inactive).

Take `CC(C)(C)C(=O)C(Oc1ccc(Cl)cc1)n1cncn1` (stereo not given): the activity change, negative = inhibition is 7.2% (inactive).

On to `CCN1C[C@@]2(COC(=O)c3ccccc3N3C(=O)CC(C)C3=O)CC[C@H](OC)[C@]34C5C[C@@H]6[C@@H](OC)C[C@@](O)(C5[C@H]6OC)[C@@](O)(C13)[C@@H](OC)C24` (stereo not given in full), for which the activity change, negative = inhibition was 4.09% (inactive).

On to `CC(C)N1C(=O)c2ccccc2NS1(=O)=O`, for which the activity change, negative = inhibition was 2.96% (inactive).

`C=C[C@H]1CN2CCC1C[C@@H]2C(O)c1ccnc2ccccc12` (stereo not given in full): the activity change, negative = inhibition is 7.24% (inactive).

For `O=C(O)COc1cc(Cl)c(Cl)cc1Cl`, the activity change, negative = inhibition was 1.28% (inactive).

On to `O=C1CC2OCC=C3CN4CC[C@]56c7ccccc7N1[C@H]5[C@H]2C3C[C@H]46` (stereo not given in full), for which the activity change, negative = inhibition was 9.09% (inactive).

For `COC1CC(OC2CC[C@@]3(C=O)C4CC[C@]5(C)C(C6=CC(=O)OC6)CC[C@@]5(O)C4CC[C@]3(O)C2)OC(C)C1O` (stereo not given in full), the activity change, negative = inhibition was 0.995% (inactive).

With `C[C@]12CCC(=O)C=C1CCc1ccc(O)cc12`, the activity change, negative = inhibition is -0.872% (inactive).

For `CC1OC(O[C@@H]2C(O)CC(O[C@@H]3C(O)C[C@@H](OC4CC[C@]5(C)[C@H](CC[C@H]6[C@@H]5CC[C@]5(C)C(C7=CC(=O)OC7)C(O)C[C@@]65O)C4)OC3C)OC2C)CC(O)C1O` (stereo not given in full), the activity change, negative = inhibition is 10.1% (inactive).

Regarding `CC1(C)C(O)CC(O)[C@]2(C)C1CC(=O)[C@]1(C)C2CC[C@@]2(C)C(c3ccoc3)OC(=O)C3OC321` (stereo not given in full), the activity change, negative = inhibition was -5.65% (inactive).

Turning to `CCC(=O)Nc1ccc(Cl)c(Cl)c1`, the activity change, negative = inhibition is 7.8% (inactive).

For the compound `CNC(=O)CSP(=S)(OC)OC`, the activity change, negative = inhibition was 4.16% (inactive).

Turning to `C[C@@]12CCC(Cl)C[C@H]1CCC1C2CC[C@]2(C)C(=O)CCC12` (stereo not given in full), the activity change, negative = inhibition was 8.24% (inactive).

`N#Cc1c(Cl)cccc1Cl`: the activity change, negative = inhibition was 7.12% (inactive).

For `C[C@]1(C(=O)O)CCC[C@]2(C)c3cc(O)ccc3CC[C@@H]12`, the activity change, negative = inhibition was -6.36% (inactive).

In the case of `CC(C)(C)[C@]1(O)C[C@@H]2OC(=O)C[C@@]23C(=O)O[C@@H]2OC(=O)[C@H](O)[C@]213`, the activity change, negative = inhibition is 3.73% (inactive).

As for `COc1nc(NC(C)C)nc(NC(C)C)n1`, the activity change, negative = inhibition is 2.18% (inactive).

As for `COC1=CC23CCCN2CCc2cc4c(cc2C3C1O)OCO4` (stereo not given), the activity change, negative = inhibition is 15.3% (inactive).

For the compound `CCc1cccc(C)c1N(C(=O)CCl)C(C)COC` (stereo not given), the activity change, negative = inhibition was 1.46% (inactive).

As to `CNC(=O)Oc1ccccc1OC(C)C`, the activity change, negative = inhibition is 5.74% (inactive).

`COc1cc(C2c3cc4c(cc3C(O)[C@H]3COC(=O)C23)OCO4)cc(OC)c1OC` (stereo not given in full): the activity change, negative = inhibition is 6.7% (inactive) and 5.22% (inactive).

Regarding `CC1CC[C@@]2(NC1)O[C@@H]1C[C@H]3C4CC=C5C[C@@H](O)CC[C@]5(C)C4CC[C@]3(C)[C@H]1[C@@H]2C` (stereo not given in full), the activity change, negative = inhibition was 7.46% (inactive).

Staying with this experiment, now noted: Drosophila S3 cells, BODIPY lipid droplet/cell ratio, laser cytometry; measured here: cell count channel max response; cells loaded with oleic acid.
As for `CC(C)(O)[C@@H]1C2OC(=O)[C@@H]1[C@]1(O)C[C@H]3O[C@]34C(=O)O[C@H]2[C@]14C`, the max response was 3.27%.

As for `CC(C)OC(=O)Nc1cccc(Cl)c1`, the max response was 5.17%.

Regarding `CNC(=O)Oc1cccc2c1OC(C)(C)O2`, the max response is 18%.

On to `CC[C@@H]1CN2CC[C@@H]1C[C@H]2[C@H](O)c1ccnc2ccc(OC)cc12`, for which the max response turned out to be 1.88%.

Consider `CC(=O)CC1CCCCN1` (stereo not given), for which the max response amounted to 11.3%.

On to `CC(C)c1cc2c(c(O)c1O)[C@]1(C(=O)O)CCCC(C)(C)C1CC2` (stereo not given in full), for which the max response is -11.1%.

For `COc1cc(C2c3cc4c(cc3C(O)C3COC(=O)C23)OCO4)cc(OC)c1O` (stereo not given), the max response is -1.69%.

In the case of `C/C=C(\C)C(=O)OC1CC(OC(C)=O)[C@@]2(C(=O)OC)COC3C2[C@@]12CO[C@](O)(C(=O)OC)C2[C@](C)(C12OC1(C)C1CC2OC2OC=C[C@]21O)C3O` (stereo not given in full), the max response was -9.57%.

On to `COC(=O)COc1cc(Cl)c(Cl)cc1Cl`, for which the max response worked out at 13.1%.

With `O=c1cccc2n1CC1CC2CN2CCCCC12` (stereo not given), the max response stood at 1.81%.

In the case of `O=C1CCCC2[C@@H]3CCCN4CCC[C@@H](CN12)C34` (stereo not given in full), the max response is 4.45%.

Consider `CCCCSP(=O)(SCCCC)SCCCC`, for which the max response came to 36.8%.

Regarding `C[C@]12CCC3C(CC[C@H]4C[C@@H](O)CC[C@]34C)[C@@H]1CCC2=O` (stereo not given in full), the max response was -8.24%.

Regarding `CCS(=O)CCSP(=O)(OC)OC` (stereo not given), the max response is 0.72%.

Regarding `OCC1CCCN2CCCCC12` (stereo not given), the max response was -1.96%.

With `COP(N)(=O)SC` (stereo not given), the max response was found to be 0.934%.

For `C[C@@]12CCC(=O)C[C@@H]1CC[C@@H]1[C@@H]2CC[C@]2(C)C(=O)CC[C@@H]12`, the max response was 2.79%.

As for `O=C(CC[N+](=O)[O-])OCC1OC(O)C(OC(=O)CC[N+](=O)[O-])[C@@H](OC(=O)CC[N+](=O)[O-])C1OC(=O)CC[N+](=O)[O-]` (stereo not given in full), the max response was 13%.

Consider `CC(C)(C)C(=O)C(Oc1ccc(Cl)cc1)n1cncn1` (stereo not given), for which the max response stood at 5.9%.

Take `CCN1C[C@@]2(COC(=O)c3ccccc3N3C(=O)CC(C)C3=O)CC[C@H](OC)[C@]34C5C[C@@H]6[C@@H](OC)C[C@@](O)(C5[C@H]6OC)[C@@](O)(C13)[C@@H](OC)C24` (stereo not given in full): the max response stood at 6.93%.

As for `CC(C)N1C(=O)c2ccccc2NS1(=O)=O`, the max response came to 13.1%.

With `C=C[C@H]1CN2CCC1C[C@@H]2C(O)c1ccnc2ccccc12` (stereo not given in full), the max response came to 20.2%.

With `O=C(O)COc1cc(Cl)c(Cl)cc1Cl`, the max response was found to be 13.2%.

For `O=C1CC2OCC=C3CN4CC[C@]56c7ccccc7N1[C@H]5[C@H]2C3C[C@H]46` (stereo not given in full), the max response turned out to be 14.5%.

Turning to `COC1CC(OC2CC[C@@]3(C=O)C4CC[C@]5(C)C(C6=CC(=O)OC6)CC[C@@]5(O)C4CC[C@]3(O)C2)OC(C)C1O` (stereo not given in full), the max response amounted to 18.6%.

Turning to `C[C@]12CCC(=O)C=C1CCc1ccc(O)cc12`, the max response was -10.5%.

With `CC1OC(O[C@@H]2C(O)CC(O[C@@H]3C(O)C[C@@H](OC4CC[C@]5(C)[C@H](CC[C@H]6[C@@H]5CC[C@]5(C)C(C7=CC(=O)OC7)C(O)C[C@@]65O)C4)OC3C)OC2C)CC(O)C1O` (stereo not given in full), the max response stood at 12.5%.

Take `CC1(C)C(O)CC(O)[C@]2(C)C1CC(=O)[C@]1(C)C2CC[C@@]2(C)C(c3ccoc3)OC(=O)C3OC321` (stereo not given in full): the max response worked out at 17%.

Regarding `CCC(=O)Nc1ccc(Cl)c(Cl)c1`, the max response was found to be 9.78%.

As for `CNC(=O)CSP(=S)(OC)OC`, the max response came out at 5.57%.

With `C[C@@]12CCC(Cl)C[C@H]1CCC1C2CC[C@]2(C)C(=O)CCC12` (stereo not given in full), the max response was determined as 9.07%.

In the case of `N#Cc1c(Cl)cccc1Cl`, the max response is 9.19%.

With `C[C@]1(C(=O)O)CCC[C@]2(C)c3cc(O)ccc3CC[C@@H]12`, the max response is -21.1%.

As to `CC(C)(C)[C@]1(O)C[C@@H]2OC(=O)C[C@@]23C(=O)O[C@@H]2OC(=O)[C@H](O)[C@]213`, the max response came out at 5.67%.

For the compound `COc1nc(NC(C)C)nc(NC(C)C)n1`, the max response was -5.5%.

Take `COC1=CC23CCCN2CCc2cc4c(cc2C3C1O)OCO4` (stereo not given): the max response turned out to be 26.5%.

Consider `CCc1cccc(C)c1N(C(=O)CCl)C(C)COC` (stereo not given), for which the max response was 1.84%.

Regarding `CNC(=O)Oc1ccccc1OC(C)C`, the max response was determined as 11.3%.

Regarding `COc1cc(C2c3cc4c(cc3C(O)[C@H]3COC(=O)C23)OCO4)cc(OC)c1OC` (stereo not given in full), the max response was -4.29% and 22%.

For the compound `CC1CC[C@@]2(NC1)O[C@@H]1C[C@H]3C4CC=C5C[C@@H](O)CC[C@]5(C)C4CC[C@]3(C)[C@H]1[C@@H]2C` (stereo not given in full), the max response is -0.557%.
